Screening results as filed in PubChem.
Shown are actives, neighbours in structure and some others; about 28% of the full set was active somewhere.
CYP2C9 act: increases human cytochrome P450 2C9 activity. recombinant CYP2C9, luciferin-H conversion, luminescence; active compounds read high; factor 1 = untreated enzyme, 0 = blocked. activation factor at 5 µM. hit rate 1.4% among 96,000. AID 1024;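 active = activation factor of 2 or more for CYP2C9 at a 5 µM dose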
CD11b adhes enh: increases human CD11b/CD18 adhesion to fibrinogen; K562 CD11b/CD18 adhesion to fibrinogen, ATPlite luminescence; activation, % at 10 µM; hit rate 0.07% among 93,000; AID 1499;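 active = 10 µM primary screen giving 50% or more activity, confirmed by 40% or more on retest at that dose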
Target sequence (P05107 whole entry, looked up, other chains not shown): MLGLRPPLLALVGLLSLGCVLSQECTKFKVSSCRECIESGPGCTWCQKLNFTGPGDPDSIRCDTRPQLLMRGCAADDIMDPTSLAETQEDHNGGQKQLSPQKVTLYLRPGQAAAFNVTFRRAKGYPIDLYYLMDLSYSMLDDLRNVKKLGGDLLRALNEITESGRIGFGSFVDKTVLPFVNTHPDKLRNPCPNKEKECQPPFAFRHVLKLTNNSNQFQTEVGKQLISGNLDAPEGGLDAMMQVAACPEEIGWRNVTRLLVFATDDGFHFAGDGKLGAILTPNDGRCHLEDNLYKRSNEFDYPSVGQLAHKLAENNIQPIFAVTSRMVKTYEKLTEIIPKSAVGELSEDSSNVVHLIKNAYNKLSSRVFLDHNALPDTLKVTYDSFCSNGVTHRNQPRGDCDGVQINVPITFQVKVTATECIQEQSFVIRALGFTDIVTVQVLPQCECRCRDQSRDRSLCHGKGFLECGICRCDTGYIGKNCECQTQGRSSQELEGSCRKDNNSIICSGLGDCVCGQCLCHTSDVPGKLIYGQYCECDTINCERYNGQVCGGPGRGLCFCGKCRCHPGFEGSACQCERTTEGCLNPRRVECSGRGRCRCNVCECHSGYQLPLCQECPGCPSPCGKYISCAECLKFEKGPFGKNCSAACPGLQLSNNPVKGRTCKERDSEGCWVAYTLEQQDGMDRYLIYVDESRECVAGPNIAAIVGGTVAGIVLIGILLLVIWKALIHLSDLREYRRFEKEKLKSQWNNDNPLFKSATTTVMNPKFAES
CYP2C19 inhib: blocks human cytochrome P450 2C19; hit rate 21% among 96,000; AID 778; P33261; CYP2C19 Supersomes, luciferin-H EGE luminescence, 30 min; inhibition, % at 5 µM;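 active = CYP2C19 inhibition above a set limit at 5 µM in the primary screen, cut at about 50% in these data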
Mac1 fbg inh: CD11b/CD18-fibrinogen binding inhibition. inhibition, % at 10 µM. K562 CD11b/CD18 adhesion to fibrinogen, ATPlite luminescence; Mn2+ added to activate the integrin. P05107+P11215. hit rate 0.54% among 93,000;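 active = primary inhibition of 50% or more at 10 µM, then 40% or more on retest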
CYP2C9 inhib: inhibitors of human CYP2C9; CYP2C9 Supersomes, luciferin-H conversion, luminescence; inhibition, % at 5 µM; hit rate 20% among 96,000;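 active = blocking of liver enzyme CYP2C9 beyond about 50% at 5 µM, limit read from the data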
CYP2C19 activ: activators of human cytochrome P450 2C19 | recombinant CYP2C19, luciferin-H EGE luminescence; active compounds read high; 0 = fully inhibited enzyme, 1 = untreated enzyme | activation factor at 5 µM | 96,000 tested, under 10 active;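 active = activation factor of at least 2 at 5 µM in the primary screen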
A number is an active result; n = inactive; x = no result shown.

SMILES	CYP2C9 act	CD11b adhes enh	CYP2C19 inhib	Mac1 fbg inh	CYP2C9 inhib	CYP2C19 activ
CCOC(=O)c1ccc(NC(=O)CSc2nnc(-c3cccs3)n2CC)cc1	n	n	n	n	n	n
CN(C)c1ccc(/C=C/c2cc[n+](C)cc2)cc1	n	n	n	n	n	n
CC(C)n1c(SCc2ccc(Cl)cc2)nc2c1c(=O)[nH]c(=O)n2C	n	n	50.3	n	n	n
COc1cc(OC)cc(-n2nnnc2SCC(=O)N2CCCc3ccccc32)c1	n	n	n	n	n	n
COc1ccc2c(CCNC(=O)c3ccco3)c[nH]c2c1	n	n	79.0	n	n	n
CC(Sc1ncc(C#N)c(N)n1)C(=O)Nc1ccccc1 (stereo unspecified)	n	n	n	n	n	n
COc1ccc(OCc2nn3c(-c4cccc(OC)c4)nnc3s2)cc1	n	n	50.9	n	n	n
CCNC(=O)/C(C#N)=C/c1c(N(Cc2ccccc2)Cc2ccccc2)nc2ccccn2c1=O	x	n	x	n	x	x
COC(=O)c1oc2ccc(Cl)cc2c1-n1cccc1	n	n	58	n	72	n
COc1ccc(NC(=O)Nc2ccc(Cc3ccncc3)cc2)cc1OC	n	n	77	n	78	n
O=S(=O)(c1ccccc1)c1nc(-c2ccco2)oc1NCCCn1ccnc1	n	n	100.1	n	99.1	n
CCOC(=O)C1CCN(C(=O)C2CC(=O)N(c3ccc(C)cc3)C2)CC1 (stereo unspecified)	n	n	n	n	n	n
CCOC(=O)c1ccc2c(c1)nc(SCC(=O)N1CCCCC1)n2CC	n	n	78	n	88	n
CCOC(=O)c1nc(N)c(C(=O)OCC)[nH]1	n	n	n	n	n	n
COc1cccc(N(C(=O)c2ccco2)C(C(=O)NC2CCCC2)c2ccc(N(C)C)cc2)c1 (stereo unspecified)	n	n	n	n	n	n
Cc1nc2c(C(=O)NCc3ccccc3Cl)c[nH]n2c(=O)c1Cl	n	n	n	n	92	n
O=C(Nc1ccc2nn(-c3ccccc3)nc2c1)c1ccc(Br)o1	n	n	n	n	n	n
Cc1nn(-c2ccccc2)c(Cl)c1C1C(C#N)=C(N)OC2=C1C(=O)CCC2 (stereo unspecified)	n	n	91	n	76	n
COc1ccc(OCc2nnc3n2N=C(c2ccc(Br)cc2)CS3)cc1	n	n	n	n	n	n
Cc1cc(NC(=O)C2CCC2)n(-c2ccccn2)n1	3	n	n	n	n	n
CCOC(=O)c1sc(NC(=O)CSc2nnc(Cc3ccccc3)o2)c(C(=O)OCC)c1C	n	n	54	n	78	n
C#CCOc1ccc(Br)cc1/C=N/O	n	n	64	n	66	n
S=C1NC(c2ccccc2)=NCN1c1ccc(Cl)cc1	n	n	80	n	n	n
O=C(c1ccco1)N1CCN(c2nc3ccccc3c(=O)n2-c2ccccc2)CC1	n	x	n	x	67.1	n
Cn1cccc1C(=O)OCC(=O)c1cc2ccccc2o1	n	n	n	n	n	n
SMILES	CYP2C9 act	CD11b adhes enh	CYP2C19 inhib	Mac1 fbg inh	CYP2C9 inhib	CYP2C19 activ
CCc1ccc(S(=O)(=O)NCCc2csc(-c3cccnc3)n2)s1	n	n	94.2	n	89.4	n
COC(=O)COc1ccc(S(=O)(=O)NC2CCCCCC2)cc1	n	n	94	n	88	n
COc1ccc(C(C)=O)c2c(O)cccc12	n	n	87.4	n	n	n
CCCN1C/C(=C/c2ccc3c(c2)OCO3)C(=O)/C(=C/c2ccc3c(c2)OCO3)C1	x	n	x	n	x	x
N#C/C(=C\c1ccc(O)c(O)c1)S(=O)(=O)c1ccccc1	n	n	n	82	n	n
N#Cc1c2n(c3c(=O)n(Cc4ccccc4Cl)cnc13)CCCC2	n	n	99	n	92	n
O=C1c2ccccc2S(=O)(=O)N1CC1CC(c2ccccc2)=NO1 (stereo unspecified)	n	n	82	n	81	n
Cc1ccc(C)c(/C=N/NC(=S)NCCc2ccccc2)c1	n	n	n	n	n	n
Cc1cc(NC(=O)CSc2nc(CC(C)(C)C)nc3c2c(=O)n(C)c(=O)n3C)no1	n	n	n	n	63	n
O=C(NCCCN1CCOCC1)c1cc2c(s1)CSC2	n	x	n	x	n	n
Cc1ccc2oc(C(Cl)(Cl)Cl)cc(=O)c2c1	n	n	53.4	n	n	n
COCCN1C(=O)C(CC(=O)Nc2ccc(C(C)=O)cc2)SC1=Nc1ccccc1 (stereo unspecified)	n	n	54	n	72	n
COc1ccc(-c2nnn(Cc3nc(N)nc(N4CCOCC4)n3)n2)cc1OC	n	x	n	x	n	n
O=C(CCCCn1c(=O)c2ccccc2n(Cc2ccc(F)cc2Cl)c1=O)NCc1ccco1	n	n	88	n	84	n
Cc1ccc(NCc2nnc(SCc3ccc(C#N)cc3)n2Cc2ccco2)c(C)c1	n	n	91.8	n	93.9	n
CCOC(=O)c1sc2ncnc(OC)c2c1C	n	n	n	n	n	n
Clc1ccc(OCc2nn3c(-c4ccncc4)nnc3s2)cc1	n	n	91.9	n	69.2	n
Cc1csc(SCc2ccc(C(=O)O)cc2)n1	n	n	n	n	n	n
CCn1c(SCC(=O)Nc2nccs2)nnc1-c1ccc(S(=O)(=O)N2CCCCC2)cc1	n	n	n	n	n	n
COc1ccc(C(=O)CC2OC(=O)c3c2ccc(OC)c3OC)cc1 (stereo unspecified)	n	n	80	n	n	n
Cc1nnc(SCC(=O)NCc2ccc3c(c2)OCO3)[nH]c1=O	n	n	n	n	68	n
CCc1ccc(S(=O)(=O)NCCc2csc(-c3ccccc3)n2)s1	n	n	92.7	n	74.2	n
Cc1cc(C(=O)COC(=O)c2ccccc2O)c(C)n1Cc1cccs1	n	n	57	n	n	n
COc1ccc(Cn2nnnc2C(c2ccccn2)N2CCN(c3cc(Cl)ccc3C)CC2)cc1 (stereo unspecified)	n	n	98	n	88	n
Cc1ccc(C(=O)Cn2c(C(=O)/C=C/c3ccccc3)nc3ccccc32)cc1	n	x	n	x	n	n
Cc1ccc(OCC(=O)Nc2ccc(C)c(S(=O)(=O)N3CCCCC3)c2)c([N+](=O)[O-])n1	x	n	x	n	x	x
CCOc1cc(S(=O)(=O)NC2CCCCCC2)ccc1F	n	n	n	n	n	n
CCOC(=O)N1CCN(S(=O)(=O)c2cc(Br)cnc2N)CC1	n	n	94.7	n	94.4	n
